# Measured values published in the supplement of paper PMC10646978.
# ± gives the standard deviation.
# Tests used:
# Details in all cases: modulator concentration 10 µM
# [1] = test system: RAW-Dual (murine macrophage reporter line); test: NF-kB reporter (SEAP) activity fold change vs agonist alone; higher = enhanced NF-kB activity
# In short: (§1)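 RAW-Dual murine macrophage reporter cells were seeded at 50 000 per well in 384-well plates and pre-incubated 1 hour at 37 °C with compound pin-transferred to 10 μM final. After 1 hour, a PRR agonist was added and cells incubated overnight. Supernatant NF-κB (SEAP, QUANTI-Blue, 620 nm absorbance) and IRF (Lucia luciferase, QUANTI-Luc, luminescence) signals were divided by the mean agonist-only control on the same plate to give fold change. Two replicate plates were averaged, with errors by propagation.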
# [2] = test system: RAW-Dual (murine macrophage reporter line); test: IRF reporter (Lucia luciferase) activity fold change vs agonist alone; higher = enhanced IRF activity
# In short: as §1
# [3] = test system: RAW-Dual (murine macrophage reporter line); test: viability score (confluency relative to resting cells, overnight) (fraction); higher = more viable, active = viable (0.7 or more)
# In short: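 Overnight exposure to 10 μM final compound was carried out on RAW-Dual macrophages in 384-well plates. IncuCyte software generated two confluency masks over all wells imaged with IncuCyte. The viability score gives confluency in relation to resting cells. A compound met the cutoff if each mask exceeded 70% of resting cells.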
# [4] = agonist: CpG ODN 1826 0.5 ug/mL
Compound,"NF-kB reporter [1, 4]",NF-kB reporter ([1]; agonist: LPS 0.1 ug/mL),NF-kB reporter ([1]; agonist: MPLA […]),IRF reporter ([2]; agonist: 3'3'-cGAMP 10 ug/mL),IRF reporter ([2]; agonist: LPS 0.1 ug/mL),IRF reporter ([2]; agonist: MPLA […]),viability score [3]
NC(=O)c1ncn(C2OC(CO)C(O)C2O)c1O (configuration not stated),0.931 ± 0.076,0.895 ± 0.088,0.917 ± 0.1,1.04 ± 0.037,1.32 ± 0.16,1.46 ± 0.2,1.01 (active)
CCCNCC(O)COc1ccccc1C(=O)CCc1ccccc1 (configuration not stated),0.639 ± 0.086,0.988 ± 0.098,1.21 ± 0.066,0.989 ± 0.07,0.948 ± 0.095,0.869 ± 0.16,0.826 (active)
O=C(Nc1ccc(S(=O)(=O)N2CCOCC2)cc1)c1ccc(Br)s1,1.14 ± 0.13,1.02 ± 0.092,1.01 ± 0.029,0.521 ± 0.021,1.05 ± 0.065,1.12 ± 0.12,0.995 (active)
CC1CCc2nnc(OCC3CCCN3C)cc2C1 (configuration not stated),0.837 ± 0.051,0.793 ± 0.11,0.99 ± 0.059,0.972 ± 0.061,1.19 ± 0.25,1.22 ± 0.48,0.996 (active)
CCOc1ccc(S(=O)(=O)NC(C)(C)C)cc1C,0.972 ± 0.081,0.852 ± 0.072,1.13 ± 0.12,0.971 ± 0.044,1.38 ± 0.082,1.53 ± 0.14,0.868 (active)
CNC(=O)c1cc(Oc2ccc(NC(=O)Nc3ccc(Cl)c(C(F)(F)F)c3)c(F)c2)ccn1.O,0.151 ± 0.012,0.0887 ± 0.0079,0.42 ± 0.035,0.0171 ± 0.0034,0.0276 ± 0.0016,0.0325 ± 0.0049,0.448 (inactive)
CCCCCCCCc1ccc(CCC(N)(CO)CO)cc1.Cl,0.687 ± 0.18,0.685 ± 0.047,1.55 ± 0.2,0.172 ± 0.019,0.673 ± 0.072,0.615 ± 0.15,0.513 (inactive)
COc1ccccc1OCC(O)COC(N)=O (configuration not stated),1.56 ± 0.26,1.28 ± 0.17,0.938 ± 0.058,0.93 ± 0.041,1.49 ± 0.15,1.21 ± 0.12,0.985 (active)
CC(C)N(C(=O)c1ccc(C(=O)NCc2ccc(S(N)(=O)=O)cc2)cc1)C(C)C,0.974 ± 0.057,1.07 ± 0.079,0.909 ± 0.072,0.961 ± 0.033,1.51 ± 0.12,1.21 ± 0.18,1 (active)
CN1CCC[C@@H]1CCO[C@](C)(c1ccccc1)c1ccc(Cl)cc1.O=C(O)/C=C/C(=O)O,1.17 ± 0.29,1.01 ± 0.13,1.06 ± 0.1,0.526 ± 0.021,1.28 ± 0.17,1.63 ± 0.16,0.321 (inactive)
Oc1ccc(-c2cnc(-c3ccc(O)cc3)nc2)cc1,0.924 ± 0.22,0.965 ± 0.091,1.42 ± 0.1,0.347 ± 0.017,0.555 ± 0.08,0.591 ± 0.16,0.927 (active)
Cc1ccc(-n2ncc3c(Nc4cccc(C)c4)ncnc32)cc1,0.987 ± 0.2,1.14 ± 0.098,1.02 ± 0.1,0.938 ± 0.05,1.09 ± 0.23,1.19 ± 0.15,0.995 (active)
CN(C)c1ccc(C2N(C)c3ccccc3N2C)cc1,1.2 ± 0.19,1.69 ± 0.13,2.19 ± 0.2,0.939 ± 0.031,1.88 ± 0.23,1.94 ± 0.25,0.858 (active)
CCOC(=O)c1c(C)nn(C2CCCCC2)c1N,1.1 ± 0.1,1.02 ± 0.049,1.09 ± 0.099,0.954 ± 0.044,1.2 ± 0.075,1.37 ± 0.12,1.02 (active)
COc1ccc(Cn2c(SC)nc3c(c2=O)C2(CCCCC2)Cc2ccccc2-3)cc1,1.43 ± 0.45,0.856 ± 0.076,1.15 ± 0.2,0.791 ± 0.099,0.995 ± 0.076,1.33 ± 0.25,0.989 (active)
COc1cccc(S(=O)(=O)NCc2sc(-c3ccccc3)nc2C)c1,1.26 ± 0.12,1.1 ± 0.086,0.901 ± 0.045,0.922 ± 0.059,1.11 ± 0.12,1.16 ± 0.28,0.942 (active)
CC1CC(=CC=CN(C)C)C(=O)C(=CC=CN(C)C)C1 (configuration not stated),1.04 ± 0.17,1 ± 0.085,0.917 ± 0.099,0.888 ± 0.043,1.22 ± 0.23,1.32 ± 0.28,1 (active)
Nc1nc2c(ncn2C2CC(O)C(CO)O2)c(=O)[nH]1 (configuration not stated),0.96 ± 0.089,0.787 ± 0.059,0.93 ± 0.089,1.02 ± 0.043,1.26 ± 0.2,1.36 ± 0.28,1.02 (active)
Cl.Clc1ccccc1CN1CCc2sccc2C1,0.93 ± 0.092,0.952 ± 0.11,0.916 ± 0.024,0.902 ± 0.05,1.01 ± 0.14,1.1 ± 0.25,0.992 (active)
COC(=O)C1=C(C#N)NC(C)=C(C(=O)OC(C)C)C1c1cccc([N+](=O)[O-])c1 (configuration not stated),0.832 ± 0.041,1.01 ± 0.097,0.929 ± 0.04,0.978 ± 0.083,1.1 ± 0.068,1.19 ± 0.12,0.968 (active)
Clc1ccccc1C1Nc2cccc3cccc(c23)N1,1.04 ± 0.092,0.898 ± 0.091,0.867 ± 0.084,0.684 ± 0.06,0.967 ± 0.14,0.792 ± 0.14,0.97 (active)
COCc1cc(C)nc2sc(C(=O)c3cccc([N+](=O)[O-])c3)c(N)c12,0.804 ± 0.063,0.719 ± 0.034,0.78 ± 0.29,0.943 ± 0.043,1.36 ± 0.12,1.53 ± 0.14,1.01 (active)
CCOc1ccccc1NC(=O)NCc1sc(-c2ccccc2Cl)nc1C,0.768 ± 0.19,1.07 ± 0.058,0.98 ± 0.072,0.89 ± 0.048,0.926 ± 0.17,0.898 ± 0.11,1 (active)
C[N+]1(C)CCC(OC(=O)C(O)(c2ccccc2)C2CCCC2)C1 (configuration not stated) [Prestw-746],0.923 ± 0.061,0.998 ± 0.066,0.943 ± 0.062,0.949 ± 0.031,1.24 ± 0.16,1.13 ± 0.17,1.01 (active)
O=C1SC(=Cc2ccc([N+](=O)[O-])cc2)C(=O)N1Cc1ccccc1,0.98 ± 0.064,1.04 ± 0.069,0.951 ± 0.071,0.989 ± 0.042,1.5 ± 0.28,1.23 ± 0.12,1 (active)
Cc1cc(C(=O)O)n[nH]1,1.01 ± 0.077,0.891 ± 0.15,1.03 ± 0.12,1.06 ± 0.038,1.24 ± 0.14,1.34 ± 0.2,1.02 (active)
